Measured values from PMC4336329 (PLoS ONE, 2015).
Out of some 310,000 compounds screened, about 14,000 (4.5%) showed an effect of 50% or more. The effect is printed as a negative number. What follows is part of a selection rich in strong results, with near analogues and random picks from the rest.

target: human ether-à-go-go-related gene (hERG) potassium channel (human, UniProt Q12809); assay: primary screen, population patch clamp on CHO cells stably expressing hERG; higher = less effect of the substance
Sequence (Q12809 whole entry, looked up): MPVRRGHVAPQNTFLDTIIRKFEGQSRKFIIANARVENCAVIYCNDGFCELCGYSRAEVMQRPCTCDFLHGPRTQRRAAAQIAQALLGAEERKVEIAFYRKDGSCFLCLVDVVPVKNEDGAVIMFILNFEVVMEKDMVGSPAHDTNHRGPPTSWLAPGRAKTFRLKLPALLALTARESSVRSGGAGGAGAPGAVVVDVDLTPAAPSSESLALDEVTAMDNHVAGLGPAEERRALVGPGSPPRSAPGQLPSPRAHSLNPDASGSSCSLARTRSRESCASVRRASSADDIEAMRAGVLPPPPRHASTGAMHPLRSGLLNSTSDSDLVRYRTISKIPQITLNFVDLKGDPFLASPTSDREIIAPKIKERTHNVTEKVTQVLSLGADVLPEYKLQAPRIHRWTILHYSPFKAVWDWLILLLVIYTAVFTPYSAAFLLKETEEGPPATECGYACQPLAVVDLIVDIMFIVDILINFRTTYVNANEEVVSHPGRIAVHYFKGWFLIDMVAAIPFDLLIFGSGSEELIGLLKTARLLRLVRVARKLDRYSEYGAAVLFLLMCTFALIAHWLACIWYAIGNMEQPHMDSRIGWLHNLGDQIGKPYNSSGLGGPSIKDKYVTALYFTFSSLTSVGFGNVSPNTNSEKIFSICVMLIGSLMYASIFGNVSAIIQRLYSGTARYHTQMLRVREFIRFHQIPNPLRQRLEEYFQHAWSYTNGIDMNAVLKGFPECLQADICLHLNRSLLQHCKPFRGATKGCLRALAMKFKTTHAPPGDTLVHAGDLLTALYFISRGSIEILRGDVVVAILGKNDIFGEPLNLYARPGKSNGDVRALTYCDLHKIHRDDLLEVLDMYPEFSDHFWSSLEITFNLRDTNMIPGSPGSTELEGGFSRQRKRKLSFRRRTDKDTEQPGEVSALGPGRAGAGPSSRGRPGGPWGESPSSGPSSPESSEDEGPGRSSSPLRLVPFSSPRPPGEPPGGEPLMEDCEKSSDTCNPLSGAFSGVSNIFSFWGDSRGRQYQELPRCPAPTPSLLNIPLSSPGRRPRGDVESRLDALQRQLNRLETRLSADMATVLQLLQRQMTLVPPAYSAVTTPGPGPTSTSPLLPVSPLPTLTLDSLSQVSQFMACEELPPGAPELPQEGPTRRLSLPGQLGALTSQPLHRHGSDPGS
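Further: peak tail current of the secondary pulse compared with the same well before compound.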

Structure (SMILES)	hERG current change (%, negative = inhibition) at 10uM [%]
NC(=O)c1coc(-c2ccccc2)n1	12.9
COc1ccc(/C=C/C(=O)N2CCC(c3ccccc3)C2)cc1 (stereo not shown)	-47.4
CC(C)CC(=O)N1CCC(N(CCc2ccccc2)Cc2ccccc2)CC1.O=C(O)C(=O)O	-46.8
OC(COc1cc(Cl)c(Cl)cc1Cl)CN1CCN(c2ncccn2)CC1 (stereo not shown)	-11.3
CCCCn1c(C)cc(/C=C(\C#N)C(=O)O)c1C	-80
COc1cccc(SCC2(O)CCN(C(=O)c3ccc(Cl)cc3)CC2)c1	-69
CCCCNC(=S)N(C)/N=C/c1ccc(OCC(=O)Nc2ccc(OC)cc2)c(OC)c1	-4.23
O=C(Cc1ccccc1[N+](=O)[O-])Nc1ccc2c(c1)OCO2	-40.1
O=C(NCc1cccnc1)Nc1cccc(F)c1	7.53
CCN1C(=O)C2(Nc3ccccc3-c3nc4ccccc4n32)c2cc(OC)ccc21 (stereo not shown)	-4.35
Nc1nc(Cl)cc(-c2ccccc2)n1	-4.54
COC(=O)Cc1[nH]nc2c1C(c1c[nH]c3ccccc13)C(C#N)=C(N)O2 (stereo not shown)	17.8
Cc1sc2ncn(CC(=O)NCC(=O)N3CCC4(CC3)OCCO4)c(=O)c2c1C	-4.54
Cc1ccc(CSc2ccc3nnc(-c4ccccn4)n3n2)cc1	-71.8
COc1cc(Nc2c3c(nc4ccccc24)CCCC3)cc(OC)c1OC	-65.9
COc1ccccc1N1CCN(c2ccc3ccccc3n2)CC1	-36.5
O=C(NC1CCc2ccccc21)c1cc(COc2ccc(F)cc2F)on1 (stereo not shown)	16.5
COC(=O)c1c(NC(=O)CCN2CCOCC2)sc2c1CCCC2	-26
CCN(CC)CCn1c(N)nc2ccccc21.Cl	15.4
CCCCCCOc1ccc(/C(C)=N/NC2=NCCN2)cc1[N+](=O)[O-]	-81.3

Structure (SMILES)	hERG current change (%, negative = inhibition) at 10uM [%]
Cn1c(=O)c2c(n(C)c1=O)=NC1(CCCCC1)ON=2	-15.4
Cc1cn2c(-c3ccncc3)nnc2s1	7.96
Cc1cc(N=Nc2ccc(Cl)cc2)cc(CN2CCOCC2)c1O	11.6
Cc1cc(C(=O)Nc2ccccn2)cs1	3.35
COc1ccccc1-c1nnc2sc(COc3ccccc3)nn12	-2.14
CN(C)S(=O)(=O)c1ccc(NC(=O)C2CC(=O)N(Cc3ccccc3Cl)C2)cc1 (stereo not shown)	-0.379
CN(CCCNC(=O)CSc1cc(=O)n(C)c2ccc(Cl)cc12)Cc1ccccc1	-61.2
COc1ccc(CCN(C)Cc2ccncc2)cc1OC	-27.2
CC(C)(C)OC(=O)NCCCC1=CC2=CC(=O)C(C)(OC(=O)c3ccco3)C(=O)C2=CO1 (stereo not shown)	5.99
Cc1cc(OCC(=O)NCc2ccccn2)c2c(C)c(C)c(=O)oc2c1	-11.2
CCSC(C)CC1C/C(=N/O)c2c(C)noc2C1 (stereo not shown)	-63.4
O=C(CSc1nnc(-c2cccnc2)n1-c1ccccc1)NCc1ccc2c(c1)OCO2	-69
CC(=O)c1ccc(OC(=O)C2CC(=O)N(c3cccc(C)c3)C2)cc1 (stereo not shown)	-1.85
CCc1ccc(S(=O)(=O)Nc2cc3c(cc2N2CCOCC2)n(C)c(=O)c(=O)n3C)cc1	-32.1
O=[N+]([O-])c1ccc(C23CC4CC(CC(O)(C4)C2)C3)cc1	-37.8
COc1cccc(OCC(O)CN2CCC(Cc3ccccc3)CC2)c1.Cl (stereo not shown)	-70.4
Cc1ccc(Nc2nc(N)nc(CN3CCC(C)CC3)n2)c(C)c1	-57.8
Cc1ccc(Cn2c(C)nc3c(c2=O)c2nc4ccccc4nc2n3Cc2ccco2)cc1	5.72
CCCCCOc1ccc(NC(=O)CSc2cccc3cccnc23)cc1	18.8
CC(C)Cc1cc(CN2CCC(CO)(Cc3cccc(C(F)(F)F)c3)CC2)[nH]n1	-78

Structure (SMILES)	hERG current change (%, negative = inhibition) at 10uM [%]
COC(=O)c1sccc1NC(=O)Nc1ccccc1OC	-41.4
CC(NC(=O)COc1ccccc1Cl)c1ccccc1 (stereo not shown)	7.82
Cc1ccc(C(=O)NCc2ccccn2)o1	4.94
CC(O)c1nc2cc([N+](=O)[O-])ccc2n1Cc1ccccc1 (stereo not shown)	1.79
O=C(CCCc1ccccc1)c1ccc2c(c1)OCCO2	-5.25
COc1ccccc1/C=C/C(=O)N1CCC(c2ccccc2)C1 (stereo not shown)	-4.29
O=S(=O)(NCc1ccccn1)c1ccccc1	-2.19
O=C(CN1CCN(S(=O)(=O)c2ccc(F)cc2)CC1)Nc1ccc2c(c1)OCCO2	-10.9
CC(C)C(CCNC(=O)CC(Cc1ccccc1)c1ccco1)c1ccco1 (stereo not shown)	-20
CCOc1ccccc1/C=N/Nc1cc(C)nc2ccc(C)cc12	8.9
Cc1nc2scc(C)n2c(=O)c1S(=O)(=O)NCC1CCN(Cc2ccc(F)cc2)CC1	-49.7
Cc1ccc(OCC(=O)N(Cc2nnc(-c3ccccc3Cl)o2)C2CC2)cc1C	-44.1
CCCCNC(=O)C1c2ccccc2C(=O)N(c2ccc(OC)cc2)C1c1ccc(OC)cc1 (stereo not shown)	-18.6
CCN(CC)S(=O)(=O)c1cc(NS(=O)(=O)c2cccc(Cl)c2Cl)ccc1C	-1.79
CCOC(=O)COc1ccc(S(=O)(=O)Nc2ccc3c(c2)OCCO3)cc1	-3.24
COc1ccc(CCN(C)C(=O)C2CCN(Cc3ccc(C)cc3)CC2)cc1OC.O=C(O)C(=O)O	-60.8
CCCc1nc2oc3c(OCC)ncnc3c2c2c1COC(C)(C)C2	-13.2
COc1ccc(C)cc1Nc1n[n+](-c2ccccc2)c(-c2c(OC)ccc3ccccc23)s1.[Cl-]	-53.8
